# Laboratory results reported in ChEMBL document CHEMBL3988442, “University of Dundee, Small-Polar-MMV Screening Library” (2021).
# Screen size: about 69,000 compounds; about 950 (1.4%) showed an effect of 50% or more. The entries come from a sample that favours strong results as a whole.
# Tested on: Mycobacterium tuberculosis
# Test: Cornell M. t heat shock assay; note: in the data most compounds retested in dose-response had high values
# Type: functional, organism-based
# Set-up: dose or concentration left out as unconfirmed
row,SMILES,Percent Effect [%]
1,CCN1Cc2cc(F)ccc2N(CC(O)C(F)(F)F)CCC1=O (stereo not given),51.9
2,Cn1cc(CNC2CCc3c(ccc(=O)n3Cc3cccnc3)C2)cn1.O=C(O)C(F)(F)F.O=C(O)C(F)(F)F (stereo not given),12.8
3,CC(NCCN1CCC(N(C)C)CC1)c1ccc(F)cc1N(C)C (stereo not given),-14.59
4,Cn1cc(N2CCC3(CCCN(Cc4ccc(F)cc4)C3)C2=O)cn1.O=C(O)C(F)(F)F (stereo not given),-14.44
5,CN(CC(=O)N(C)C1CCCCC1)Cc1nc2ccccc2c(=O)[nH]1,97.32
6,CC(C)n1nc(CN2CCOCC2)c2c1CN(C(=O)c1ccno1)C2.O=C(O)C(F)(F)F,17.65
7,Cc1cnn(CCNCc2csc(-c3ccco3)n2)c1,52.61
8,CCS(=O)(=O)NCC(=O)N1CC2(CCCC2)c2c(F)cccc21,17.06
9,Clc1ccc(OCCNC2(c3ccc(Br)cc3)CCOCC2)cc1,73.72
10,COc1ccc(F)c(CN(CCCn2ccnc2)Cc2ccc(C)s2)c1.O=C(O)CC(O)(CC(=O)O)C(=O)O,102.4
11,Cl.NC(CNS(=O)(=O)Cc1cccc2cccnc12)c1ccccc1 (stereo not given),-15.27
12,O=C(CC1CC1)N1C[C@@H]2CCN(c3cccnc3)C[C@@H]2C1.O=C(O)C(F)(F)F,-11.14
13,Cc1cccc(CN2C[C@H](OCc3csc(C)n3)[C@H]3COC[C@H]32)n1.O=C(O)C(F)(F)F.O=C(O)C(F)(F)F,-14.33
14,Cc1cccc(CN2CC3(CCN(C(=O)N(C)C)CC3)OCC2=O)n1.O=C(O)C(F)(F)F,-24.23
15,CC(C)OCc1nn(C)c2c1CN(Cc1cccs1)CC2.O=CO,3.631
16,CCOc1ccc2c(c1)CN(Cc1nc3c(cnn3C)c(=O)[nH]1)CC2,-1.196
17,CN1CCN(C(=O)c2cnsn2)c2ccc(F)cc21,82.14
18,Cl.O=c1c2sccc2nc2n1CCN(Cc1ccsc1)CC2,-19.75
19,CCOCc1ccc(CNc2cncc(-n3cccn3)n2)cc1,-0.9926
20,CC(C)c1ncc2c(n1)CN(Cc1noc(-c3ccccc3)n1)CC2,59.47
21,O=C(CCn1c(=O)oc2ccccc21)NCC(O)c1ccc(Cl)cc1 (stereo not given),-3.948
22,COCc1nc2cc(NCc3ccncc3)ccc2o1,47.84
23,Cc1nc(CN2CCc3ncnc(-c4cccnc4)c3CC2)cs1.O=C(O)C(F)(F)F.O=C(O)C(F)(F)F,-25.69

row,SMILES,Percent Effect [%]
1,CC(C)c1cc2c(s1)NC(c1ccccc1)NC2=O (stereo not given),16.99
2,CN1CC(=O)c2sc(NCCc3ccccc3)nc2C1,-13.74
3,Cn1ccc(CN2CCCC23CCN(Cc2nccn2C)CC3)n1.O=C(O)C(F)(F)F.O=C(O)C(F)(F)F,9.444
4,Cc1cnc(N2CC[C@H]3[C@@H]2CCC(=O)N3c2ccccc2)nc1.O=C(O)C(F)(F)F,36.02
5,COc1ccc(CNC(Cc2ccsc2)c2ncccc2C)cc1OC (stereo not given),96.19
6,Br.O=C(CN(C1=NCCCC1)c1ccccc1)c1ccc2c(c1)OCCO2,-15.61
7,CC(=O)N1[C@H](Cn2cncn2)C[C@@H]2CN(S(C)(=O)=O)CC[C@@H]21,-11.62
8,Cl.Cl.Clc1cccc(C[C@@H]2NCCC[C@@H]2Nc2ccccc2)c1,104.8
9,CCN(C(=O)c1nc2c(s1)CCCN2Cc1ccccc1)C(C)C,52.41
10,Br.COc1ccc(C(=O)CN(C2=NCCCCC2)c2ccccc2)cc1,22.41
11,Cc1ccc2c(c1)C(NC(=O)N(C)C)CC21CCN(CC2CC2)CC1.O=C(O)C(F)(F)F (stereo not given),-3.475
12,Cc1ccc(-c2cc(C(=O)NCCC3=CCCCC3)[nH]n2)o1,46.03
13,O=C(Cc1ccccc1)N1CCCC2(COCCN(CC3CC3)C2)C1.O=C(O)C(F)(F)F (stereo not given),-3.666
14,O=C(O)C(F)(F)F.O=C([C@H]1C[C@H]2OCC[C@H]2N(CCc2ccccc2)C1)N1CCCO1,-5.073
15,CC(c1ccc(F)cc1)N1CCN(Cc2nccn2C)CC1 (stereo not given),-10.33
16,Cc1ccccc1CS(=O)(=O)c1nnc(C(C)NC(=O)OC(C)(C)C)o1 (stereo not given),89.48
17,O=c1oc2ccccc2n1CCCN1CCCC1c1ccc(O)cc1 (stereo not given),-35.87
18,Cn1cc(CN2CCCC23CCN(Cc2nccn2C)CC3)cn1.O=C(O)C(F)(F)F.O=C(O)C(F)(F)F,-17.58
19,Cc1csc2ncc(-c3ccnc(N4CCC[C@@H]4CO)n3)c(=O)n12,-11.68
20,COCC1Cn2nnc(-c3cnn(C)c3)c2CN1Cc1ccsc1.O=C(O)C(F)(F)F (stereo not given),14.81
21,COC[C@@H]1CCC[C@]12CN(Cc1ccco1)CCO2.O=C(O)C(F)(F)F,-13.34
22,COC(=O)CCc1c(C)nc2cc(O)nn2c1C,-4.051
